Where “and” joins values, the source holds several entries; their conditions need not be identical. Equal values may be shown once.
Test: qHTS of Nrf2 Activators: Hit Validation in NQO-1 Induction Assay
Conditions: Hepa1c1c7 cells, NQO1 mRNA qPCR, 24 h; at 1 µM; stronger effect = higher value;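 active means relative NQO1 transcription at 1 µM of 250% or more; inconclusive means relative NQO1 transcription between 200% and 250%; inactive means relative NQO1 transcription under 200%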
Description: Many diseases have some form of oxidative stress injury and ties to inflammation, causing a host of problems for the patient. The antioxidant response element (ARE) plays an important role in alleviating the harmful effects of oxidative stress. The antioxidant response element (ARE) is a transcriptional regulatory element involved in the activation of genes coding for a number of antioxidant proteins and detoxifying enzymes. These enzymes work in concert to protect tissues from oxidative insults and chemical toxicities in human hepatocytes and immune cells. The protective effects of ARE activation are primarily triggered through Nrf2 (NF-E2-related factor) binding to and activating AREs. It is known that Nrf2 controls the production of over 250 antioxidant and detoxification proteins (Hu et al., 2006), thereby protecting tissues by increasing cellular antioxidant content and suppressing inflammatory signaling pathways. The transcription factor Nrf2 is a central link between oxidative chemicals, such as phenolic antioxidants and electrophilic compounds, and the activation of ARE. Nrf2 levels are constitutively low as a consequence of its interaction with Keap1, which targets its degradation (Zipper and Mulcahy, 2002). Electrophiles react with key cysteine residues in Keap1, releasing Nrf2 and allowing its translocation to the nucleus. Once within the nucleus, Nrf2 complexes with coactivators such as p300, and binds to the AREs to induce gene transcription of cytoprotective enzymes, resulting in the prevention of toxicity. Activation of Nrf2 protects tissues by increasing cellular antioxidant content and suppressing inflammatory signaling pathways. Identifying novel and potent Nrf2 activators by using the AREc32 cell line to detect ARE activation by small molecules will lead to the identification and development of probes to study protective pathways in multiple tissues. These specific probes are essential to study the ARE pathway, and eventually to determine whether this pathway does activate genes that could protect against a host of diseases, including cardiovascular diseases, obesity, diabetes, Alzheimer's, and Parkinson's disease. This project's aim is to identify novel and potent Nrf2 activators by using the AREc32 cell line to detect ARE activation by small molecules, which will lead to the identification and development of probes to study the ARE pathway. Compounds that were identified in the primary screen were tested in this secondary assay to assess whether a hit also activates Nrf2 transcription of the target gene NQO-1. NIH Chemical Genomics Center [NCGC] NIH Molecular Libraries Probe Centers Network [MLPCN] MLPCN Grant: DK081461 Assay Submitter (PI): Curtis Klaassen, University of Kansas Medical Center
Hepac1c7 cells were seeded into 24-well plates at a density of 30,000 cells/well in 1 mL complete media per well and cultured overnight to allow attachment. Cells were treated the next day with compounds (1 uM)or positive control for 24 h. Total RNA samples were then isolated by using RNAzol B reagent (Tel-Test, Inc., Friendswood, TX) according to the manufacturer's protocol. Total RNAs were reverse-transcribed into cDNA by High Capacity cDNA Archive Kits (Applied Biosystems, Foster City, CA) and the resulting cDNA was used for real-time PCR analysis using SYBR(R) Green PCR Master Mix in a 7900HT Fast Real-Time PCR System.

Relative NQO1 transcription, inactive:
Clc1ccc2c(NCc3ccccn3)ncnc2c1 83%
CS(=O)(=O)c1nc(S(=O)(=O)c2ccc(Cl)cc2)c(N2CCOCC2)s1 129%
COc1ccc(NC(=O)c2cc(-c3ccco3)on2)c(OC)c1 75%
COC(=O)c1c(NC(=O)c2ccccc2)sc(C(N)=O)c1C 60%
O=C(Nc1ncnc2sc3c(c12)CCC3)c1ccco1 175%
O=C(Nc1ncnc2sc3c(c12)CCCCC3)c1ccco1 163% and 137%
COc1ccccc1NC(=O)c1cc(Cl)nc2ccccc12 79%
Cc1nc(NCc2ccco2)nc2c1C(=O)CC(C)C2 (stereo not given) 175%
O=C(Nc1cccc2ncccc12)c1ccc(Cl)cc1 136%
COc1ccc(NC(=O)c2cc(-c3cccs3)on2)c(OC)c1 129%

— PubChem BioAssay AID652013 (National Center for Advancing Translational Sciences (NCATS), 2013)
